Out of some 63,000 compounds screened, about 1,100 (1.7%) were called active. The sample as a whole holds a higher share of actives than the screen did. Results with a measured potency or affinity are listed apart. Values without a mark were called inactive. Cut-off read from the data, not from the text of the source: active = cytotoxicity above about 50%; inactive = the rest.
Assay: cytotoxicity in HPDE-C7 cells, cell-based, fluorescence, HTS (AID 430);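 note: cells exposed to compound for 48 hours before viability readout; 0% = vehicle and 100% = reference cytotoxic drug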
Conditions: HPDE-C7 pancreatic duct cells viability, at 10 µM, active compounds read high

Going from `CCOc1ccc(Cn2nnc(C(=O)NCc3ccc(OC)cc3)c2N)cc1` to `Cc1ccc(CS(=O)(=O)Cc2ccc(C(=O)NCc3ccco3)o2)cc1`, the cytotoxicity falls from -14.5% to -21%.

First: CCOc1cc(S(=O)(=O)NCC2OCCc3ccccc32)c(OCC)cc1-n1cnnn1 (centres undefined)
Second: O=C(NC1CCc2ccccc21)C1CCN(S(=O)(=O)c2ccc(-n3cnnn3)cc2)CC1 (centres undefined)
The cytotoxicity of the first is higher: 2.3% for the first, -11% for the second.

Going from `CCC(=O)OC1=C2C(=Nc3c(c(=O)n(C)c(=O)n3C)C2c2ccccc2)c2ccccc21` (centres undefined) to `CCN(Cc1ccccc1)S(=O)(=O)c1ccc(C(=O)Nc2nnc(-c3ccccc3OC)o2)cc1`, the cytotoxicity rises from 0.2% to 35.6%.

First: CCOc1cc(NC(=O)c2ccco2)c(OCC)cc1NC(=O)Cc1ccc(OC)c(OC)c1
Second: COc1cc(NC(=O)c2ccco2)ccc1NC(=O)c1ccccc1Cl
The cytotoxicity of the first is lower: -12% for the first, 2.8% for the second.

Going from `Cc1cc(C)cc(N2CCCn3c2nc2c3c(=O)n(CCN3CCOCC3)c(=O)n2C)c1` to `Cc1cc(C)n(-c2ccc(C(=O)Nc3ccccc3N3CCOCC3)cc2)n1`, the cytotoxicity rises from -6.7% to -4.1%.

Going from `CC(=O)C1=C(O)C(=O)N(Cc2cccnc2)C1c1ccc(Cl)cc1Cl` (centres undefined) to `N#Cc1c(-c2ccco2)nc(SCC(=O)Nc2cccc(Cl)c2)[nH]c1=O`, the cytotoxicity rises from -17.4% to 19%.

Going from `Cc1ccc2c(c1)NC(=O)C(CC(=O)N(C)Cc1ccccc1)O2` (centres undefined) to `O=C(NCCc1ccccc1)C1CCCN1C(=O)Nc1ccc(F)cc1` (centres undefined), the cytotoxicity falls from 1.5% to -11.3%.

First: CC(OC(=O)C1CCCO1)C(=O)NC1CCCC1 (centres undefined)
Second: O=C(NCC1COCCO1)C1CCN(S(=O)(=O)c2ccccc2)CC1 (centres undefined)
The cytotoxicity of the first is higher: 5.3% for the first, -6.9% for the second.

First: COC(=O)c1ccc(NC(=O)c2ccccc2NS(C)(=O)=O)cc1
Second: CCOC(=O)c1ccc(NC(=O)c2cccc(S(=O)(=O)N3CCOCC3)c2)cc1
The cytotoxicity of the first is lower: 10.7% for the first, 20.1% for the second.

First: O=C(c1cccn2c(=O)c3ccc(Cl)cc3nc12)N1CCN(Cc2ccc3c(c2)OCO3)CC1
Second: COc1cc2c(=O)n(-c3ccc(C)cc3)c(=O)n(CC(=O)c3ccc4c(c3)OCO4)c2cc1OC
The cytotoxicity of the first is lower: -0.1% for the first, 6.8% for the second.

First: COc1ccc(C(=O)Oc2ccc3c(c2)OCO3)cc1OC
Second: COc1ccc(C(=O)OC(C)CN2CCOCC2)cc1OC (centres undefined)
The cytotoxicity of the first is lower: -13.3% for the first, -1.4% for the second.

Going from `Cc1ccc(S(=O)(=O)NCc2ccncc2)cc1` to `CN(c1ccccc1)S(=O)(=O)c1ccc(C(=O)Nc2nccs2)cc1`, the cytotoxicity falls from 3.6% to -7.3%.

Compared with `COc1ccc(Nc2nc(N)nc(CSc3n[nH]c(-c4ccccc4)n3)n2)cc1`, `O=C1CCCC2=C1C(c1cccs1)n1nc(SCc3ccccc3F)nc1N2` (centres undefined) is higher in cytotoxicity: -20.3% for the first, -11.2% for the second.

Going from `COc1ccccc1N1CCN(C(=O)C2CC=CCC2C(=O)O)CC1` (centres undefined) to `CCOC(=O)c1[nH]c2ccc(OCC)cc2c1NC(=O)CN1CCN(c2ccccc2)CC1`, the cytotoxicity falls from 9.5% to 4.4%.

Compared with `COc1ccc(C(C)=O)cc1COC(=O)c1ccc(S(=O)(=O)N2CCOCC2)cc1`, `CCOC(=O)c1sc(NC(=O)c2ccc(S(=O)(=O)N3CCOCC3)cc2)cc1C` is lower in cytotoxicity: 21% for the first, -2.3% for the second.

Compared with `Cc1nc(SCc2cccc(F)c2)[nH]c(=O)c1C#N`, `Cc1ccccc1C(=O)Nc1nnc(-c2ccc(F)cc2)o1` is higher in cytotoxicity: -9.7% for the first, 18.7% for the second.

First: Cn1c(Cn2nnc3ccccc32)nnc1SCC(=O)N1c2ccccc2CCc2ccccc21
Second: CCc1ccc2c(CN3CCc4ccccc43)cc(=O)oc2c1
The cytotoxicity of the first is lower: -18% for the first, -5.4% for the second.

Going from `CC(CN1CCOCC1)OC(=O)c1ccc2c(c1)OCCO2` (centres undefined) to `CCOC(=O)c1[nH]c2ccccc2c1NC(=O)CN1CCCCC1`, the cytotoxicity falls from 4.5% to -4.1%.

Going from `c1csc(-c2nn[nH]n2)c1` to `COc1ccccc1-c1nnc(NC(=O)c2ccc(S(=O)(=O)N(C)C)cc2)o1`, the cytotoxicity rises from -3.1% to -2.7%.

Compared with `c1ccc2c(c1)oc1c(NCc3ccc4c(c3)OCO4)ncnc12`, `CCOC(=O)c1[nH]c2ccc(F)cc2c1NC(=O)CN1CCc2cc(OC)c(OC)cc2C1` is lower in cytotoxicity: -2.2% for the first, -3.8% for the second.

Going from `CCNC(=O)N1c2ccc(OC)cc2C(C)=CC1(C)C` to `CCOC(=O)c1[nH]c2ccc(OC)cc2c1NC(=O)C(C)N1CCSCC1` (centres undefined), the cytotoxicity rises from 3.2% to 19.3%.

With `COc1cc2c(O)c3c(c(-c4ccc5c(c4)OCO5)c2cc1OC)C(=O)OC3` the cytotoxicity was 82.2% (active).
With `N#Cc1c(-c2ccco2)nc(SCc2ccc(F)cc2)[nH]c1=O` the cytotoxicity was 54.3% (active).
In the case of `CCOC(=O)c1sc(NC(=O)c2cccc(S(=O)(=O)N3CCN(C)CC3)c2)cc1C`, the cytotoxicity is reported as 51% (active).
With `COc1ccccc1-c1nnc(NC(=O)c2ccc(S(=O)(=O)N(C)Cc3ccccc3)cc2)o1` the cytotoxicity was 55.9% (active).
For `CN(c1ccccc1)S(=O)(=O)c1ccc(C(=O)Nc2nnc(-c3ccc(F)cc3)o2)cc1`, the cytotoxicity was 58.9% (active).
For `CCOC(=O)c1[nH]c2ccc(F)cc2c1NC(=O)CN1CCN(C/C=C/c2ccccc2)CC1`, the cytotoxicity was 64.9% (active).
For `CCOC(=O)c1[nH]c2ccc(F)cc2c1NC(=O)C(C)N1CCc2cc(OC)c(OC)cc2C1` (centres undefined), the cytotoxicity was 58.6% (active).

Source: PubChem BioAssay AID430 (Sanford-Burnham Center for Chemical Genomics, 2006)
